This is an account of results in PubChem BioAssay (NCATS).

Results filed as inconclusive are left out. A number with no mark means an inactive call. Calls of active or inactive are those of the source. Calls follow the shape of the dose curve; as a rule, active = well fitted curve in the direction sought with a large enough effect in the repeat runs; inconclusive = weak or mixed curves; inactive = no such curve, though single readings can be large; an effect the other way counts as inactive or inconclusive.
% is scaled to controls: 0 for no effect and ±100 for the full control effect; potency is read from the fitted curve at half-maximal effect.
Also: nearly all actives have a fitted effect of over 55% in size.

Chain of Cytochrome P450 2C9 (Homo sapiens) (P11712 whole entry, looked up): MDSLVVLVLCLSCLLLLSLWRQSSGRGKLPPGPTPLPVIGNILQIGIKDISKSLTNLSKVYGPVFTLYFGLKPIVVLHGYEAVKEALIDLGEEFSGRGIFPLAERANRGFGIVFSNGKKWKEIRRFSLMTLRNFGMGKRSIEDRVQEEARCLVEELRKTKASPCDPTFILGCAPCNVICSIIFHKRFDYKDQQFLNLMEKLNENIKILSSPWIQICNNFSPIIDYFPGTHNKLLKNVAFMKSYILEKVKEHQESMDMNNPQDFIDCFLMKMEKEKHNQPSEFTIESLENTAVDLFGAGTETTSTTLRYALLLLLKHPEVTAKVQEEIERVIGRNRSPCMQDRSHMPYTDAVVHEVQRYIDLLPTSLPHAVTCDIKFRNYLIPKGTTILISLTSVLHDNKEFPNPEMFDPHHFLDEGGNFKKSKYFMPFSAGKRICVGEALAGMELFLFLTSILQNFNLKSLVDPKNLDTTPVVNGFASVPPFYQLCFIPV
Chain of Cytochrome P450 2D6 (Homo sapiens) (P10635 whole entry, looked up): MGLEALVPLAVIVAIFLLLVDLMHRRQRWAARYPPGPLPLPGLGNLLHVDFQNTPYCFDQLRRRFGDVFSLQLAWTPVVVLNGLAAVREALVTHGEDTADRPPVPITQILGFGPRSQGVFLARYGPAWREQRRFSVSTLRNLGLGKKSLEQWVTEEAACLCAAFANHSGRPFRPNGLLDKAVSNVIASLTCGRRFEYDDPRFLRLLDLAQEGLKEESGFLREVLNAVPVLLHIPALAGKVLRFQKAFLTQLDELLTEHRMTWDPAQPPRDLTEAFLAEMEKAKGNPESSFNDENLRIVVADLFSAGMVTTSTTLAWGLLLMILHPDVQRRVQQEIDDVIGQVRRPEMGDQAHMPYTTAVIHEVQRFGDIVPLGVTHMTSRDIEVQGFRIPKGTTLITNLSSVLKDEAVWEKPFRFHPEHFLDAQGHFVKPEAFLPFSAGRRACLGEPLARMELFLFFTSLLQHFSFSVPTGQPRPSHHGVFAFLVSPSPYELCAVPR

In the first assay the target is Cytochrome P450 2D6 (Homo sapiens) (UniProt P10635). The experiment in a line: Cytochrome P450 family 2 subfamily D member 6 (CYP2D6) small molecule antagonists: luciferase biochemical (cell-free) qHTS assay (AID 1645840). The following applies: P450-Glo CYP2D6 enzyme, luciferin luminescence, 1 h; series mostly up to 57.4 µM; activity change, negative = inhibition: at the top concentration. In a few lines:
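P450-Glo luminescent screen: recombinant CYP2D6 enzyme–proluciferin substrate mix preincubated with compound 10 min at room temperature, then NADPH regeneration added for 1 h at room temperature. Detection reagent added for 20 min; luciferin light read as relative luminescence units.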
(qHTS replaces the single test concentration by a dilution series.)
Consider `Cc1ccc(C2=CC(c3ccccc3C)n3c(nc4ccccc43)N2)cc1` (stereo not given), for which the Potency is 9.52 µM (active).

As for `Cc1ccc(CNC(=O)C(C)n2nc(C)c3sc4ccccc4c3c2=O)cc1` (stereo not given), the Potency was 13.5 µM (active).

In the case of `Cc1ccn2c(Nc3ccccc3C)c(-c3ccccn3)nc2c1`, the Potency is 19 µM (active).

`Cc1oc(-c2ccccc2F)nc1Cn1c(SCc2ccccc2F)nc2ccncc21`: the Potency is 12 µM (active).

For the compound `COc1cccc(-c2oc3ccc(C)cc3c(=O)c2O)c1`, the Potency is 7.56 µM (active).

Consider `COc1ccc(-n2nc3c(N4CCCC(C(=O)NCc5ccc(C)cc5)C4)nnc(C)c3c2C)cc1` (stereo not given), for which the Potency was 3.79 µM (active).

As for `CCOC(=O)N1CCc2c(sc3c2c(=O)n(Cc2ccccc2)c(=O)n3CC(=O)Nc2cccc(C)c2)C1`, the Potency is 1.51 µM (active).

As to `CCOCCCNC(=O)C(=O)Nc1c2c(nn1-c1ccc(OC)cc1)CSC2`, the “activity change, negative = inhibition” value was 25.7%.

In the case of `COc1ccc(CC(=O)Nc2c(C(=O)N3CCN(c4ccccc4F)CC3)oc3ccccc23)cc1OC`, the “activity change, negative = inhibition” value is -21.6%.

Regarding `CC1=CC(O)=NS(=O)(=O)O1`, the “activity change, negative = inhibition” value was 14.4%.

In the case of `NC(=O)C[C@H](N)C(=O)O`, the “activity change, negative = inhibition” value was 9.69%.

In the case of `COc1ccc(-n2nc3c(N4CCCC(C(=O)NCc5cccc(F)c5)C4)nnc(C)c3c2C)cc1` (stereo not given), the Potency is 1.69 µM (active).

`CC1=C(C(=O)Nc2ccc(CN)cc2)C(c2ccccc2Cl)N=C(Nc2nc3ccccc3o2)N1` (stereo not given): the Potency was 15.1 µM (active).

As for `Cc1ccc(CNC(=O)C2CCN(S(=O)(=O)c3c(C)noc3/C=C/c3ccccc3F)CC2)o1`, the “activity change, negative = inhibition” value is -27.3%.

As to `CC(=O)c1ccc(NC(=O)C2CCN(c3nnc(C)c4c(C)n(-c5ccccc5)nc34)CC2)cc1`, the Potency is 12 µM (active).

For `CCOC(=O)C1=C(O)c2ccccc2S(=O)(=O)N1C`, the “activity change, negative = inhibition” value was 5.16%.

As for `COc1ccc(CCNc2nc(SCc3ccccc3F)nc3ccccc23)cc1OC`, the Potency is 0.151 µM (active).

Turning to `COC(=O)c1c(SCC(=O)Nc2cc(C)cc(C)c2)[nH]c2ccccc2c1=O`, the “activity change, negative = inhibition” value was 0.124%.

`N#Cc1ccccc1Cn1nnc2c(=O)[nH]c(C3CCCN(S(=O)(=O)c4ccc(F)cc4)C3)nc21` (stereo not given): the Potency is 0.849 µM (active).

Consider `CCOc1ccc(-c2nonc2NC(=O)c2oc3c(C)c(C)ccc3c2C)cc1OCC`, for which the “activity change, negative = inhibition” value was 17.2%.

Turning to `CCOC(=O)N1CCc2c(sc3c2c(=O)n(CCc2ccccc2)c(=O)n3CC(=O)Nc2cccc(C)c2)C1`, the Potency is 1.07 µM (active).

For `CCc1ccc(-n2c(SCc3cccc(F)c3)nc3[nH]ncc3c2=O)cc1`, the Potency is 12 µM (active).

With `COc1ccc(-n2nc3c(N4CCCC(C(=O)NCc5ccccc5C)C4)nnc(C)c3c2C)cc1` (stereo not given), the Potency was 4.77 µM (active).

`CCc1ccc(S(=O)(=O)NCc2ccc3c(c2)CCN3C(=O)c2ccc(C)cc2)cc1`: the Potency was 5.35 µM (active).

On to `CC[C@H](CO)Nc1cc(NCc2ccc(-c3ccccn3)cc2)c2ncn(C(C)C)c2n1`, for which the Potency was 16.9 µM (active).

On to `CN(C)[S+](=O)([O-])c1ccc([S+](=O)([O-])N(Cc2cccs2)Cc2ccccc2Cl)cc1`, for which the Potency is 1.9 µM (active).

`COc1ccc(C(C#N)C(C)C)cc1OC` (stereo not given): the “activity change, negative = inhibition” value is -0.243%.

As to `CCc1cccc(CC)c1-n1c(CC(C)C)c(C(=O)N2CCNCC2)cc(-c2nc(-c3ccc(Cl)cc3)cs2)c1=O`, the Potency is 9.52 µM (active).

Take `COC(=O)c1ccc(C2C=C(c3ccc(Cl)cc3)Nc3nc4ccccc4n32)cc1` (stereo not given): the Potency was 3.38 µM (active).

As to `O=C(CSc1nc2ccsc2c(=O)n1Cc1ccccc1F)NCc1ccccc1Cl`, the Potency was 2.68 µM (active).

Turning to `Cc1ccc(Cn2c(CN3CCC(C(=O)NCCc4ccccc4)CC3)cc3ccccc32)cc1`, the Potency is 0.0477 µM (active).

Turning to `Cc1cc(NC(=O)C2CCN(S(=O)(=O)c3ccc4[nH]c(=O)oc4c3)CC2)ccc1Br`, the Potency is 16.9 µM (active).

`CC1(C#N)CCN(c2c(C(=O)N3CCN(C(=O)C4CC4)CC3)cnc3ccc(Cl)cc23)CC1`: the “activity change, negative = inhibition” value is -24.2%.

For the compound `CCOC(=O)c1ccc(Nc2nc3nonc3nc2Nc2cccc(C)c2C)cc1`, the Potency was 10.7 µM (active).

As for `COc1ccc(C(=O)Oc2ccc(C(c3c(C)[nH][nH]c3=O)c3c(C)[nH][nH]c3=O)cc2)cc1`, the “activity change, negative = inhibition” value is 6.78%.

For the compound `COc1cccc(NC(=O)Cn2c(=O)n(CC(=O)NCc3ccc(C)cc3)c(=O)c3sccc32)c1`, the Potency was 0.107 µM (active).

With `CCOC(=O)c1ccc(NC(=O)CSc2cc(-c3ccccc3)nc(C)n2)cc1`, the “activity change, negative = inhibition” value was -11.5%.

Take `Cc1ccc2nc3c(cc(C#N)c(=O)n3-c3nnc(SCc4ccccc4)s3)c(=O)n2c1`: the “activity change, negative = inhibition” value is 9.87%.

Regarding `Cc1ccc(NC(=O)Cn2cc(C(=O)c3ccco3)c3ccccc32)c(C)c1`, the Potency was 6.74 µM (active).

For the compound `Cc1c(Cl)cccc1NC(=O)Cn1cc(C(=O)C2CCCCC2)c2ccccc21`, the Potency was 5.35 µM (active).

A further assay deals with Cytochrome P450 2C9 (Homo sapiens) (UniProt P11712). The assay is described as follows: Cytochrome P450 family 2 subfamily C member 9 (CYP2C9) small molecule antagonists: luciferase biochemical (cell-free) qHTS assay (AID 1645842). The following applies: P450-Glo CYP2C9 enzyme assay, luciferin luminescence; series mostly up to 57.4 µM; activity change, negative = inhibition: at the top concentration. The essentials:
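Luminescence, after 20 min with luciferin detection reagent, reflected CYP2C9 turnover during a 1 h NADPH-driven reaction at 37C. Enzyme-substrate mix contained 0.4% bovine serum albumin and was preincubated with compound 10 min at room temperature.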
In the case of `Cc1ccc(C2=CC(c3ccccc3C)n3c(nc4ccccc43)N2)cc1` (stereo not given), the Potency was 3.38 µM (active).

`Cc1ccc(CNC(=O)C(C)n2nc(C)c3sc4ccccc4c3c2=O)cc1` (stereo not given): the Potency is 2.39 µM (active).

Regarding `Cc1ccn2c(Nc3ccccc3C)c(-c3ccccn3)nc2c1`, the Potency was 0.952 µM (active).

Consider `Cc1oc(-c2ccccc2F)nc1Cn1c(SCc2ccccc2F)nc2ccncc21`, for which the Potency is 9.52 µM (active).

As to `COc1cccc(-c2oc3ccc(C)cc3c(=O)c2O)c1`, the Potency was 7.56 µM (active).

For `COc1ccc(-n2nc3c(N4CCCC(C(=O)NCc5ccc(C)cc5)C4)nnc(C)c3c2C)cc1` (stereo not given), the “activity change, negative = inhibition” value was 8.15%.

Regarding `CCOC(=O)N1CCc2c(sc3c2c(=O)n(Cc2ccccc2)c(=O)n3CC(=O)Nc2cccc(C)c2)C1`, the Potency is 4.25 µM (active).

On to `CCOCCCNC(=O)C(=O)Nc1c2c(nn1-c1ccc(OC)cc1)CSC2`, for which the Potency was 10.7 µM (active).

On to `COc1ccc(CC(=O)Nc2c(C(=O)N3CCN(c4ccccc4F)CC3)oc3ccccc23)cc1OC`, for which the “activity change, negative = inhibition” value is 13.9%.

As to `CC1=CC(O)=NS(=O)(=O)O1`, the “activity change, negative = inhibition” value is 1.75%.

Regarding `NC(=O)C[C@H](N)C(=O)O`, the “activity change, negative = inhibition” value is 1.03%.

For the compound `COc1ccc(-n2nc3c(N4CCCC(C(=O)NCc5cccc(F)c5)C4)nnc(C)c3c2C)cc1` (stereo not given), the Potency was 8.49 µM (active).

Take `CC1=C(C(=O)Nc2ccc(CN)cc2)C(c2ccccc2Cl)N=C(Nc2nc3ccccc3o2)N1` (stereo not given): the Potency is 10.7 µM (active).

For `Cc1ccc(CNC(=O)C2CCN(S(=O)(=O)c3c(C)noc3/C=C/c3ccccc3F)CC2)o1`, the “activity change, negative = inhibition” value is 7.45%.

As for `CC(=O)c1ccc(NC(=O)C2CCN(c3nnc(C)c4c(C)n(-c5ccccc5)nc34)CC2)cc1`, the Potency is 7.56 µM (active).

On to `CCOC(=O)C1=C(O)c2ccccc2S(=O)(=O)N1C`, for which the “activity change, negative = inhibition” value is 22.1%.

On to `COc1ccc(CCNc2nc(SCc3ccccc3F)nc3ccccc23)cc1OC`, for which the Potency was 0.849 µM (active).

Take `COC(=O)c1c(SCC(=O)Nc2cc(C)cc(C)c2)[nH]c2ccccc2c1=O`: the Potency was 21.3 µM (active).

`N#Cc1ccccc1Cn1nnc2c(=O)[nH]c(C3CCCN(S(=O)(=O)c4ccc(F)cc4)C3)nc21` (stereo not given): the Potency was 1.69 µM (active).

For the compound `CCOc1ccc(-c2nonc2NC(=O)c2oc3c(C)c(C)ccc3c2C)cc1OCC`, the Potency was 0.379 µM (active).

Regarding `CCOC(=O)N1CCc2c(sc3c2c(=O)n(CCc2ccccc2)c(=O)n3CC(=O)Nc2cccc(C)c2)C1`, the Potency was 1.69 µM (active).

In the case of `CCc1ccc(-n2c(SCc3cccc(F)c3)nc3[nH]ncc3c2=O)cc1`, the Potency was 12 µM (active).

`COc1ccc(-n2nc3c(N4CCCC(C(=O)NCc5ccccc5C)C4)nnc(C)c3c2C)cc1` (stereo not given): the Potency was 0.477 µM (active).

Turning to `CCc1ccc(S(=O)(=O)NCc2ccc3c(c2)CCN3C(=O)c2ccc(C)cc2)cc1`, the Potency was 0.674 µM (active).

Regarding `CC[C@H](CO)Nc1cc(NCc2ccc(-c3ccccn3)cc2)c2ncn(C(C)C)c2n1`, the Potency was 1.34 µM (active).

For the compound `CN(C)[S+](=O)([O-])c1ccc([S+](=O)([O-])N(Cc2cccs2)Cc2ccccc2Cl)cc1`, the Potency is 3.79 µM (active).

On to `COc1ccc(C(C#N)C(C)C)cc1OC` (stereo not given), for which the “activity change, negative = inhibition” value was -22.2%.

With `CCc1cccc(CC)c1-n1c(CC(C)C)c(C(=O)N2CCNCC2)cc(-c2nc(-c3ccc(Cl)cc3)cs2)c1=O`, the Potency is 10.7 µM (active).

For `COC(=O)c1ccc(C2C=C(c3ccc(Cl)cc3)Nc3nc4ccccc4n32)cc1` (stereo not given), the Potency was 2.68 µM (active).

`O=C(CSc1nc2ccsc2c(=O)n1Cc1ccccc1F)NCc1ccccc1Cl`: the Potency was 1.51 µM (active).

As to `Cc1ccc(Cn2c(CN3CCC(C(=O)NCCc4ccccc4)CC3)cc3ccccc32)cc1`, the Potency is 2.13 µM (active).

Consider `Cc1cc(NC(=O)C2CCN(S(=O)(=O)c3ccc4[nH]c(=O)oc4c3)CC2)ccc1Br`, for which the Potency was 0.425 µM (active).

Regarding `CC1(C#N)CCN(c2c(C(=O)N3CCN(C(=O)C4CC4)CC3)cnc3ccc(Cl)cc23)CC1`, the Potency was 16.9 µM (active).

As to `CCOC(=O)c1ccc(Nc2nc3nonc3nc2Nc2cccc(C)c2C)cc1`, the “activity change, negative = inhibition” value is 25.5%.

`COc1ccc(C(=O)Oc2ccc(C(c3c(C)[nH][nH]c3=O)c3c(C)[nH][nH]c3=O)cc2)cc1`: the Potency was 10.7 µM (active).

As to `COc1cccc(NC(=O)Cn2c(=O)n(CC(=O)NCc3ccc(C)cc3)c(=O)c3sccc32)c1`, the Potency was 6.01 µM (active).

As for `CCOC(=O)c1ccc(NC(=O)CSc2cc(-c3ccccc3)nc(C)n2)cc1`, the Potency was 0.952 µM (active).

With `Cc1ccc2nc3c(cc(C#N)c(=O)n3-c3nnc(SCc4ccccc4)s3)c(=O)n2c1`, the Potency is 3.79 µM (active).

As for `Cc1ccc(NC(=O)Cn2cc(C(=O)c3ccco3)c3ccccc32)c(C)c1`, the Potency is 0.849 µM (active).

In the case of `Cc1c(Cl)cccc1NC(=O)Cn1cc(C(=O)C2CCCCC2)c2ccccc21`, the Potency was 2.13 µM (active).
